This is a sample that favours compounds with a hit; in the whole collection about 3.6% have one here.
Pf apPOL block – Pf-apPOL DNA polymerase inhibition; Recombinant Pf-apPOL, molecular beacon fluorescence, 1.5 h; inhibition, % at 10 µM; hit rate 0.25% among 210,000
mHTT-CaM PPI inh – inhibitors of human mutant huntingtin-calmodulin interaction; P42858; AlphaScreen His-mHTT/GST-CaM binding, luminescence; inhibition, % at 15 µM; hit rate 3.6% among 190,000; AID 1671202;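 note: 0% = both proteins with DMSO and 100% = one protein alone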
Starred values were filed as active, the others as inactive. Cut-off read from the data, not from the text of the source: active = inhibition above about 50%; inactive = the rest.

How did Cc1ccccc1NC(=O)c1ccc(C)c(S(=O)(=O)Nc2cccc(C(=O)O)c2)c1 do in these assays?
Pf apPOL block: -4.2; mHTT-CaM PPI inh: -3.2

How did Cc1noc(-c2ccncc2)c1C(=O)NC1CCCc2ccccc21 (stereo not drawn) do in these assays?
Pf apPOL block: -0.6; mHTT-CaM PPI inh: 10.5

Results for CCn1c(N2CCCC(C(=O)NCc3ccc(C)cc3)C2)cc(=O)n(C)c1=O (stereo not drawn) ?
Pf apPOL block: 4.4; mHTT-CaM PPI inh: 11.6

What do the screens show for `CC(C)n1c(C(O)c2ccc(OCc3ccccc3)cc2)nc2ccccc21` (stereo not drawn)?
Pf apPOL block: 9.8; mHTT-CaM PPI inh: 81.1*

What do the screens show for `O=C1CCC[C@@H]2C[C@@]3(C[C@@H]4CCN1[C@H]24)Nc1cc(Cl)ccc1NC3=NCc1ccccc1`?
Pf apPOL block: -3.0; mHTT-CaM PPI inh: 62.5*

What do the screens show for `CC1Oc2ccccc2C=C1C=C1SC(=S)NC1=O` (stereo not drawn)?
Pf apPOL block: -12.7; mHTT-CaM PPI inh: 59.3*

Results for O=C(ON=C1Cc2ccccc2C1=O)c1cccs1 ?
Pf apPOL block: -6.2

What do the screens show for `Cc1c(Br)c(C(F)(F)F)nn1CC(=O)NCCc1ccccc1`?
Pf apPOL block: -0.3; mHTT-CaM PPI inh: -5.0

How did O=C(/C=C/c1ccccc1)Nc1c2c(nn1-c1ccc(Cl)cc1)CSC2 do in these assays?
Pf apPOL block: -8.8; mHTT-CaM PPI inh: 56.0*

Results for O=C(Nc1ccc2c(c1)OCCO2)C1CC(=O)N(CCc2c[nH]c3ccc(F)cc23)C1 (stereo not drawn) ?
Pf apPOL block: 0.8; mHTT-CaM PPI inh: 42.6

What do the screens show for `Cc1ccccc1C(=O)Nc1ccccc1C(C)C`?
Pf apPOL block: 2.4; mHTT-CaM PPI inh: -4.2

How did CCCCC(=O)NCCC1CCN(C(=O)c2ccc(F)cc2)CC1 do in these assays?
Pf apPOL block: 0.3; mHTT-CaM PPI inh: -5.5

Results for COc1ccc(C(=O)N2CCc3cn(C)c4cccc(c34)C2)cc1F ?
Pf apPOL block: -3.3; mHTT-CaM PPI inh: 32.0

How did COc1cccc(NC(=O)c2ccnc(N3CCC(C(=O)Nc4ccc(C)cc4)CC3)c2)c1 do in these assays?
Pf apPOL block: 2.1; mHTT-CaM PPI inh: -5.2

What do the screens show for `CC(C)(Oc1ccc(Cl)cc1)C(=O)Nc1ccccc1C(N)=O`?
Pf apPOL block: -4.2; mHTT-CaM PPI inh: -4.7

How did Nc1c(C(=O)N2CCOCC2)sc2nc(-c3ccccc3)cc(-c3ccccc3)c12 do in these assays?
Pf apPOL block: -5.1; mHTT-CaM PPI inh: 52.5*

How did CCCCOc1ccc(C(=O)N2CCOC(c3ccccc3)C2)cc1 (stereo not drawn) do in these assays?
Pf apPOL block: -3.2; mHTT-CaM PPI inh: -15.4

What do the screens show for `Cc1cccc(C2c3cccn3CCN2C(=O)CC(=O)NC(C)C)c1` (stereo not drawn)?
Pf apPOL block: 0.6; mHTT-CaM PPI inh: 39.7

Results for CCOc1ccc(S(=O)(=O)N(C(=O)c2ccncc2)c2ccc3oc4c(c3c2)CCCC4)cc1 ?
Pf apPOL block: -4.0; mHTT-CaM PPI inh: 30.0

Results for Cc1ccc(C(=O)Nc2c(C)cccc2C)c(Cl)c1 ?
Pf apPOL block: 1.6; mHTT-CaM PPI inh: 1.2

Results for O=C(NCCc1ccccc1)N1CCCn2nc(-c3cccs3)cc2C1 ?
Pf apPOL block: -5.5; mHTT-CaM PPI inh: 5.4

How did Cc1nc(-c2ccncc2)nc2c1CCC(=O)N2C1CCCC1 do in these assays?
Pf apPOL block: 0.7; mHTT-CaM PPI inh: -7.9

What do the screens show for `O=C(c1ccc(OCC2CCCN2C(=O)c2cccs2)cc1)N1CCCC1` (stereo not drawn)?
Pf apPOL block: 6.1; mHTT-CaM PPI inh: -0.8

What do the screens show for `Cc1noc(C2CN(C(=O)Nc3ccc(Cl)cc3F)CC23CCOCC3)n1` (stereo not drawn)?
Pf apPOL block: -9.7; mHTT-CaM PPI inh: -4.3

Results for CC(C)CC(=O)NCC#CCOc1ccc2c(c1)OCO2 ?
Pf apPOL block: -8.0; mHTT-CaM PPI inh: 4.0

Results for CCN(CC)c1ccc(CNc2ccc3c(c2)ncn3C)cc1 ?
Pf apPOL block: -2.1; mHTT-CaM PPI inh: 84.0*

Results for Cc1c(-c2noc(-c3cccc(F)c3)n2)nnn1Cc1ccccc1 ?
Pf apPOL block: -4.4; mHTT-CaM PPI inh: -7.1

What do the screens show for `O=c1cc2oc3cc(O)c(-c4ccc(O)cc4O)cc3nc-2cc1-c1ccc(O)cc1O`?
mHTT-CaM PPI inh: 100.3*

Results for O=C(c1n[nH]c2ccccc12)N1CCc2nc3cc(-c4ccccc4Cl)[nH]n3c(=O)c2C1 ?
Pf apPOL block: 21.1; mHTT-CaM PPI inh: 89.3*

Results for Cc1cccc(CNC(=O)CC2CCN(S(=O)(=O)c3cccs3)CC2)c1 ?
Pf apPOL block: 4.7; mHTT-CaM PPI inh: -7.7

How did CNC(=O)N1CCN(C(=O)CC2CCN(S(=O)(=O)c3c(C)noc3C)CC2)CC1 do in these assays?
Pf apPOL block: -3.9; mHTT-CaM PPI inh: -1.9

What do the screens show for `Clc1ccc(CN2CCc3nc(Nc4ccc5c(c4)OCCO5)ncc3C2)cc1`?
Pf apPOL block: -1.0; mHTT-CaM PPI inh: 76.8*

How did CC(=O)N1CCc2cc(Br)cc(S(=O)(=O)NCCc3ccc(C)cc3)c21 do in these assays?
Pf apPOL block: -10.5; mHTT-CaM PPI inh: 38.0

Results for Cc1ccccc1C(=O)Nc1c(-c2ccccn2)c(=O)c2ccccc2n1C ?
Pf apPOL block: -16.7; mHTT-CaM PPI inh: 28.7

How did O=C1OC2CC1N(C(=O)c1c(F)cccc1Cl)C2 (stereo not drawn) do in these assays?
Pf apPOL block: -1.5; mHTT-CaM PPI inh: -8.8

How did COc1ccc(-c2c(NC(=O)C3CCCCC3)oc3ccccc3c2=O)cc1OC do in these assays?
Pf apPOL block: -12.2; mHTT-CaM PPI inh: 13.3

How did N#CC1=C(N)N(c2ccc(Br)cc2F)C2=C(C(=O)CCC2)C1c1ccsc1 (stereo not drawn) do in these assays?
Pf apPOL block: 2.2; mHTT-CaM PPI inh: 12.0

Results for OCCCn1c(-c2ccc(F)cc2)csc1=Nc1ccc(Cl)cc1 ?
Pf apPOL block: -3.8; mHTT-CaM PPI inh: 87.0*

What do the screens show for `O=C1CC(c2ccccc2F)c2c(n[nH]c2-c2ccccc2)N1` (stereo not drawn)?
Pf apPOL block: 3.7; mHTT-CaM PPI inh: 7.2

What do the screens show for `COc1ccccc1NC(=O)N1CCCC2(C1)Nc1ccccc1NC2=NC(C)(C)C` (stereo not drawn)?
Pf apPOL block: -3.7; mHTT-CaM PPI inh: 66.8*

What do the screens show for `COC(=O)c1ccc(Oc2coc3c4c(ccc3c2=O)OCN(Cc2ccc(OC)cc2)C4)cc1`?
Pf apPOL block: -18.3; mHTT-CaM PPI inh: 19.4

How did O=C1CC(c2ccc3c(c2)OCO3)Sc2nc(-c3ccccc3)nn21 (stereo not drawn) do in these assays?
Pf apPOL block: -7.5; mHTT-CaM PPI inh: 1.0

Results for COc1ccc(C2=NN3C(C2)c2cc(OC)ccc2OC32CCCCC2)cc1 (stereo not drawn) ?
Pf apPOL block: -17.3; mHTT-CaM PPI inh: 60.0*

How did CCN1CCCc2cc(CCNC(=O)Nc3ccc(OC)c(OC)c3)ccc21 do in these assays?
Pf apPOL block: -1.9; mHTT-CaM PPI inh: 86.1*

What do the screens show for `Cc1cccc(NC(=O)CN2C(=O)C(c3ccc(Cl)cc3)=NC2(C)C)c1C`?
Pf apPOL block: -4.9; mHTT-CaM PPI inh: -6.2

Results for Cc1nccn1-c1ccc(N2CCN(C(=O)COc3ccc4c(c3)OCO4)CC2)nn1 ?
Pf apPOL block: 3.1; mHTT-CaM PPI inh: 4.7

What do the screens show for `O=C(Nc1nc2c(Cl)cccc2s1)c1cc(=O)c2ccccc2o1`?
Pf apPOL block: 50.1*; mHTT-CaM PPI inh: -1.0

Results for COc1ccc(NC(NC(=O)c2cccc(Cl)c2)C(Cl)(Cl)Cl)cc1 (stereo not drawn) ?
Pf apPOL block: -5.7; mHTT-CaM PPI inh: 65.0*

Source: PubChem BioAssay
